Measurements taken from ChEMBL document CHEMBL4296182, “CO-ADD screening of NIH NCI Diversity Set V”.
For part of these data: Entries with a potency or affinity are not part of this list.

Key:
[1] = tested on: Staphylococcus aureus; experiment: Antibacterial activity against Staphylococcus aureus MRSA ATCC 43300 (CO-ADD:GP_020); MIC in CAMBH media using NBS plates, by Resazurin F(560/590); assay type: functional; settings: Concentration 20 uM, ASSAY_TEST Inhibition of Bacterial Growth, detection method Resazurin, Fluorescence (ex560/em590), MEDIA CAMHB, plate type 384well, CORNING #3640, time 18 hr
[2] = tested on: Acinetobacter baumannii; experiment: Antibacterial activity against Acinetobacter baumannii ATCC 19606 (CO-ADD:GN_034); MIC in CAMBH media using NBS plates, by Resazurin F(560/590); assay type: functional; settings: Concentration 20 uM, ASSAY_TEST Inhibition of Bacterial Growth, detection method Resazurin, Fluorescence (ex560/em590), MEDIA CAMHB, plate type 384well, CORNING #3640, time 18 hr
[3] = tested on: Escherichia coli; experiment: Antibacterial activity against Escherichia coli ATCC 25922 (CO-ADD:GN_001); MIC in CAMBH media using NBS plates, by Resazurin F(560/590); assay type: functional; settings: Concentration 20 uM, ASSAY_TEST Inhibition of Bacterial Growth, detection method Resazurin, Fluorescence (ex560/em590), MEDIA CAMHB, plate type 384well, CORNING #3640, time 18 hr
[4] = tested on: Klebsiella pneumoniae; settings: Concentration 20 uM; ASSAY_TEST Inhibition of Bacterial Growth; detection method Absorption (OD600); MEDIA CAMHB; plate type 384well; NBS; CORNING #3640; time 18 hr
[5] = tested on: Candida albicans; settings: 20 µM
[6] = tested on: Cryptococcus neoformans; settings: Concentration 20 uM; ASSAY_TEST Inhibition of Fungal Growth; detection method Resazurin; Absorption (OD600-OD570); plate type 384well; NBS; CORNING #3640

SMILES	Inhibition [1]	Inhibition [2]	Inhibition [3]	Inhibition [4]	Inhibition [5]	Inhibition [6]
COc1ccccc1/C=C1\Cc2ccccc2C1=O	-0.35%	7.42%	-7.65%	12%	10.8%	-2%
O=C(O)CCC(=O)c1ccc2ccc3cccc4ccc1c2c34	-4.99%	9.69%	-8.48%	28.79%	21.7%	-11.75%
COc1c(O)ccc2c1CN1CCc3cc4c(cc3C1C2)OCO4 (stereo unspecified)	12.64%	10.47%	3.09%	10.21%	-2.64%	-12.68%
CCOC(=O)c1c(C)c(C(=O)OCC)n(C)c1C	8.23%	6.43%	-8.3%	6.99%	4.68%	10.56%
O=C1CSC(=S)N1/N=C/c1c[nH]c2ccc(Br)cc12	-3.88%	11.83%	4.81%	26.71%	19.6%	-14.16%
NNC(=O)Cc1cc(O)[nH]n1	0.66%	-1.89%	4.91%	-1.33%	1.93%	-9.5%
CC1=NN(c2ccccc2)C(=O)C1/N=N/c1ccc(S(N)(=O)=O)cc1 (stereo unspecified)	-7.63%	9.06%	7.33%	5.84%	11.2%	-4.3%
Nc1ccc(/N=N/c2ccccc2Cl)c(N)n1	4.22%	-1.2%	2.51%	18.4%	14.2%	-16.58%
Cc1cc(=O)n2c3c(c4c(cc13)c(CN(C)C)cc(=O)n4C)OC2.Cl	-3.31%	19.85%	6.04%	7.61%	-0.27%	-11%
Oc1ccccc1-n1c(-c2ccccc2)ccc1-c1ccccc1	3.47%	1.43%	1.29%	19.15%	11.1%	-2.48%
NC(=O)N/N=C1\CC2CC1C1C=CCC21 (stereo unspecified)	5.27%	-14.41%	8.37%	17.34%	-2.08%	-9.13%
NS(=O)(=O)c1ccc(/N=N/c2c(O)c(C(=O)O)cc3ccccc23)cc1	-3.85%	10.2%	-7.6%	18.16%	-3.08%	-0.96%
Cn1ncc2c(Nc3ccc(Br)cc3)nc(Nc3ccc(Br)cc3)nc21	3.19%	-7.92%	12.54%	2.31%	-0.11%	-3.38%
CCOc1ccc(/C=C2\NC(=S)NC2=O)cc1	4.57%	-5.71%	-3.24%	22.87%	0.92%	-6.77%
O=C(Nc1cc(-c2ccccc2)[nH]n1)c1ccc(Cl)cc1	11.18%	-15.73%	6.31%	6.21%	8.34%	-8.44%
CC1=C2C3OC(=O)C(C)C3CCC2(C)C=C(Cl)C1=O (stereo unspecified)	-4.99%	-5.14%	-9.28%	10.19%	1.04%	-2.81%
NC(=O)C1=C(N)c2ccccc2C1c1ccccc1 (stereo unspecified)	-22.4%	2.22%	-18.86%	1.18%	4.94%	28.25%
O=C1C(Cl)=C(O)C2(Cl)C(Cl)=C(Cl)C12Cl (stereo unspecified)	15.05%	13.34%	5.55%	11.98%	9.34%	-12.02%
Cc1cccc(N2CCN(CC(O)COc3ccc(Cl)cc3)CC2)c1 (stereo unspecified)	13.02%	4.97%	5.23%	7.2%	0.39%	-12.55%
C#CC(C)OCC1CNC(=S)O1 (stereo unspecified)	8.34%	0.13%	10.24%	3.71%	4.06%	15.9%
Cn1nc(N)c2ncc(C(Cl)(Cl)Cl)nc21	-7.62%	-8.78%	5.5%	9.07%	10.5%	-10.84%
